Shown are actives, neighbours in structure and some others; about 2.6% of the full set was active somewhere.
APOBEC3G inh – APOBEC3G DNA deaminase inhibitors, primary screen, biochemical, fluorescence, single-stranded DNA substrate, uHTS | AID 493012, 2011 | recombinant A3G, ssDNA deamination FAM/TAMRA fluorescence | 330,000 compounds, 0.28% hits | inhibition, % at 20 µM;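 active = inhibition of at least 40% at 20 µM, with no more than 30% in the related APOBEC3A deaminase screen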;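 note: plate controls were DMSO wells with A3G for no effect and wells lacking A3G enzyme for full effect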
eIF4H FP inh – human eIF4H binding inhibitors, primary screen, translation initiation inhibitor project, biochemical, uHTS, fluorescence polarization; Eukaryotic translation initiation factor 4H (Homo sapiens), Q15056; eIF4H fluorescence polarization binding assay; inhibition, % at 35 µM; 290,000 compounds, 0.94% hits;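 note: calls also rest on retests at 20 µM and on dose response follow-up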
MLLE-PAM2 inh – inhibitors of PABP1 MLLE–PAM2 peptide binding, primary screen, biochemical, fluorescence polarization, FITC-PAM2, GST-MLLE. Polyadenylate-binding protein 1 (Homo sapiens), P11940. inhibition, % at 20 µM. 360,000 compounds, 0.36% hits; in the data active = inhibition above about 35%, passing the limit was not always enough;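 note: plate controls were DMSO wells with GST-MLLE for no effect and wells lacking GST-MLLE protein for full effect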
PABP polyA inh – PABP poly(A) RNA binding inhibitors, primary screen, biochemical, fluorescence polarization, uHTS; Polyadenylate-binding protein 1 (Homo sapiens), P11940; calls only at 35 µM; 290,000 compounds, 1% hits; AID 2014, 2009;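 note: calls also rest on retests at 20 µM and on dose response follow-up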
A3A deaminase – APOBEC3A ssDNA deaminase inhibitors, primary screen, selectivity assay for APOBEC3G inhibitor project, biochemical, FAM/TAMRA oligo cleavage fluorescence; DNA dC->dU-editing enzyme APOBEC-3A (Homo sapiens), P31941; recombinant A3A, FAM/TAMRA ssDNA deamination fluorescence; inhibition, % at 20 µM; 330,000 compounds, 0.41% hits;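 active = at least 40% inhibition at 20 µM here, with at most 30% in a related deaminase screen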;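 note: plate controls were A3A with DMSO for no effect and wells lacking A3A enzyme for full effect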
Target sequence (P31941 whole entry, looked up): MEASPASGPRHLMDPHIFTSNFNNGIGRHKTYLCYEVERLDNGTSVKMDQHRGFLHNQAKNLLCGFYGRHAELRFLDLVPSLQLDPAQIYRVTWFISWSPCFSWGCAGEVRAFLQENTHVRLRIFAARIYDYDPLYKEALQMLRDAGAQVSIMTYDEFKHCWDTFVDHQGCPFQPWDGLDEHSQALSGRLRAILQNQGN
PHOSPHO1 inh – PubChem AID 1565. Phosphoethanolamine/phosphocholine phosphatase (Homo sapiens), Q8TCT1. recombinant PHOSPHO1, absorbance phosphatase assay. inhibition, % at 13.3 µM. 290,000 compounds, 1.1% hits; in the data active = inhibition above about 60%
Target sequence (Q8TCT1 whole entry, looked up): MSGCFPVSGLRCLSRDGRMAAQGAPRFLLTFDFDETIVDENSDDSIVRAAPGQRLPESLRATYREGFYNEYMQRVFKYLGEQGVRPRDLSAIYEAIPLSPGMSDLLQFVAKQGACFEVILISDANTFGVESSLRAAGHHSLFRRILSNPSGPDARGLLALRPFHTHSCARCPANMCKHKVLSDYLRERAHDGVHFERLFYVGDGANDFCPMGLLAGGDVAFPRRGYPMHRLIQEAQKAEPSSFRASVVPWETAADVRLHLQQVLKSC
A3G conf – APOBEC3G deaminase inhibitor retest, confirmation, biochemical, fluorescence, single-stranded DNA substrate, single concentration | shares compounds with APOBEC3G inh | recombinant A3G ssDNA deaminase, UDG/FAM-TAMRA fluorescence | inhibition, % at 20 µM | 890 compounds, 72% hits;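 active = inhibition reaching a set limit in any replicate at 20 µM, the limit being 80% of the first screen's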
UDG A3G counter – E. coli UDG inhibitors, confirmation, counter-screen for APOBEC3G inhibitor project, biochemical, single concentration, fluorescence, FAM/TAMRA oligo; 710 tested, under 10 active; AID 504715, 2011; inhibition, % at 20 µM; shares compounds with APOBEC3G inh; UDG counterscreen;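 active = compounds giving 40% or more inhibition at 20 µM in any one of the three replicates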;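 note: plate controls were DMSO wells with UDG and oligo for no effect and DMSO wells lacking both for full effect; inhibitors lower the FAM signal released by uracil excision and alkaline cleavage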
An asterisk follows results filed as active; i = inactive; u = inconclusive; x = no result shown; + = active, no number. Unless noted, the rule behind the calls is not given here.

SMILES | APOBEC3G inh | eIF4H FP inh | MLLE-PAM2 inh | PABP polyA inh | A3A deaminase | PHOSPHO1 inh | A3G conf | UDG A3G counter
C=C(C)C(=O)Nc1cccc(C2=NOC3(C2)C[C@@H](C(N)=O)N(C(=O)/C(C)=C/C)C3)c1 (some centres undefined) | 86.2* | 82.6* | -1.9 | + | 13.8 | 26.5 | 94.6* | x
CCn1c2ccccc2c2cc(NC(=O)c3ccc(=O)oc3)ccc21 | -1.7 | u | -34.3 | u | -2.0 | 18.9 | x | x
CCN1C(=NCc2cc(OC)c(OC)c(OC)c2)N[C@@H](c2cccc(C(F)(F)F)c2)C(C(=O)OC)=C1C | -3.1 | x | -20.1 | x | 4.8 | x | x | x
CCNC(=S)/N=C(/Nc1ccccc1)Nc1nc(C)cc(C)n1 | -4.0 | 31.0 | 27.2 | i | -8.5 | 20.0 | x | x
COc1ccc(C2CC(=O)N3CN(c4ccc(C)c(Cl)c4)CSC3=C2C#N)cc1OC (centres undefined) | 45.1* | 23.8 | -29.4 | i | -2.5 | 81.0* | 18.6 | -2.4
Clc1ccc(C[n+]2csc3ccccc32)cc1 | x | 1.1 | 13.4 | i | x | 3.8 | x | x
CC(=O)c1sc2nsc(SCCN3CCOCC3)c2c1N | 62.4* | 3.0 | 21.3 | i | -1.5 | 85.9* | 59.1* | 0.3
COc1ccccc1/C=C/C=N/n1c(-c2ccccn2)n[nH]c1=S | 45.3* | -6.4 | -26.9 | i | -4.2 | 16.0 | 87.5* | -4.2
COc1ccccc1NS(=O)(=O)c1ccc(O)cc1 | 81.2* | 9.3 | 6.6 | i | 1.1 | 3.9 | 2.8 | x
Cc1nc2c(=O)[nH]c(=S)n(C)c2nc1C | 52.3* | 6.4 | 8.2 | i | -1.7 | -17.8 | 19.6 | -34.9
O=C(N/N=C/c1sc(=O)[nH]c1-[n+]1ccc2ccccc2c1)c1ccccc1[O-] | -1.6 | x | 8.5 | x | -5.1 | 12.6 | x | x
Cc1n[nH]c(=S)n1/N=C/c1ccc(-c2ccccc2[N+](=O)[O-])o1 | 45.3* | 9.8 | -6.0 | i | -5.0 | 7.8 | 67.9* | -6.0
CNc1n[nH]c(=S)s1 | 66.6* | -9.0 | 31.9 | i | -4.5 | 52.5 | 76.4* | -6.0
CCN(CC)c1ccc(NC(=O)COc2ccccc2C)cc1S(=O)(=O)Nc1ccccc1OC | 49.7* | 5.3 | 31.9 | i | 3.9 | -16.2 | 61.3* | 2.8
Oc1ccccc1C=Nc1cccc2ccccc12 | -1.0 | 12.3 | -5.5 | i | -5.8 | 13.9 | x | x
O=c1[nH]c(SCc2ccccc2[N+](=O)[O-])nc2nc[nH]c12 | 60.6* | 5.0 | 4.6 | i | -0.4 | 24.6 | -6.8 | 1.8
CC(=O)Nc1n[nH]c(=S)s1 | x | x | 1.8 | x | x | x | x | x
Cc1c(Nc2nc3ccccc3nc2NS(=O)(=O)c2ccccc2)c(=O)n(-c2ccccc2)n1C | -3.1 | -13.2 | -13.3 | i | -3.7 | 14.8 | x | x
COC(=O)c1cc(=O)nc2sc(-c3ccc(F)cc3)nn12 | 42.3* | -10.8 | 32.5 | i | 5.7 | 95.1* | 33.7* | -3.1
COc1ccc(S(=O)(=O)Nc2ccc(Oc3ccsc3C(=O)O)cc2)cc1 | -6.3 | -8.5 | 1.5 | i | 3.0 | 14.1 | x | x
O=S(=O)(Nc1ccc2c(c1)OCO2)c1ccc(Cl)cc1F | -6.7 | x | 6.9 | x | -0.5 | x | x | x
CC1=NN2C(=N)/C(=C\c3cc(C)n(Cc4ccccc4)c3C)C(=O)N=C2S1 | -0.4 | 1.3 | -2.4 | i | 4.4 | 23.7 | x | x
O=c1c2ccccc2sn1-c1ccccc1 | 86.8* | -3.9 | 45.8* | i | -0.9 | -47.7 | 91.4* | -3.7
O=C(NC(=S)Nc1c(Cl)ccc2nsnc12)c1ccco1 | -0.8 | -0.3 | 31.7 | i | 2.9 | 0.1 | x | x
CC(c1ccccc1)C1NC(C(=O)O)CS1 (centres undefined) | -9.3 | -0.1 | 7.6 | i | -4.3 | 11.2 | x | x
SMILES | APOBEC3G inh | eIF4H FP inh | MLLE-PAM2 inh | PABP polyA inh | A3A deaminase | PHOSPHO1 inh | A3G conf | UDG A3G counter
COc1ccc(OC)c(NC(=O)CSc2nc3[nH]c(=O)[nH]c(=O)c3s2)c1 | x | x | -2.0 | x | x | x | x | x
Cc1nc2[nH]c(=S)[nH]c2cc1Br | 47.1* | 0.7 | 3.9 | i | -2.2 | 101.1* | 82.5* | 1.8
O=[N+]([O-])c1c(Nc2ccccn2)cc(Cl)c2nonc12 | 45.5* | u | 14.3 | u | 1.9 | 17.7 | 60.4* | x
O=C(O)c1cccc(-n2sc3ccccc3c2=O)c1 | 82.6* | x | 30.8 | x | -0.6 | x | 90.8* | -1.6
CC(=O)Nc1cc(Br)ccc1O | -13.3 | 3.2 | -0.7 | i | -2.5 | 6.4 | x | x
CC1=NN(c2ccccc2)C(=O)C1(C)C | -2.4 | 1.6 | -2.1 | i | -2.0 | 57.0 | x | x
COc1ccc(N2CCN(S(=O)(=O)c3c(C(=O)N4CCOCC4)c(C)n(C)c3C)CC2)cc1 | 3.2 | 4.2 | -0.2 | i | -1.2 | 33.2 | x | x
CCC(=Nc1ccccc1)C1=C(O)CC(C)(C)CC1=O | x | 7.7 | x | i | x | 6.7 | x | x
Cc1[nH]n(-c2ccccc2)c(=S)c1C=NCCCN=Cc1c(C)[nH]n(-c2ccccc2)c1=S | 61.9* | 8.3 | -6.4 | i | 5.2 | 32.6 | 53.6* | -3.0
Cc1noc(C)c1C(=O)OC(C)C(=O)c1c[nH]c2ccccc12 (centres undefined) | x | x | -12.3 | x | x | x | x | x
CC(=O)Oc1ccc(N2C(=O)C3C(C2=O)C2(C)C=CC3(C)O2)cc1 (centres undefined) | 46.7* | -3.1 | x | i | 0.4 | -9.6 | 48.7* | x
CC(=O)Cc1nsc(NC(=O)c2cccs2)n1 | 2.9 | -5.7 | 4.2 | i | 7.0 | 4.6 | x | x
CN(C)c1ccc(/C=N/Nc2cccc(C(=O)O)c2)cc1 | 46.5* | -3.7 | 31.8 | i | 1.8 | 4.7 | 27.2 | x
C=C(C)C(=O)Nc1cccc(C2=NOC3(C2)C[C@H](C(N)=O)N(C(=O)c2ccccc2C(=O)c2ccccc2)C3)c1 (some centres undefined) | 82.9* | 98.2* | 0.6 | + | 18.7 | 48.5 | 87.7* | 0.4
CCC(=O)c1ccc(OCC(=O)OCC(=O)c2cc(C)n(C)c2C)cc1 | 1.0 | 3.3 | -1.3 | i | 1.3 | -0.6 | x | x

Assay outcomes from PubChem BioAssay.
